Results as given in PubChem BioAssay AID1851 (National Center for Advancing Translational Sciences (NCATS), 2009).
The campaign covered roughly 16,000 compounds. About 5,700 (36%) were called active. Roughly 24% stayed inconclusive and do not appear here. Calls follow the shape of the dose curve; as a rule, active = well fitted curve in the direction sought with a large enough effect; inconclusive = small, poorly fitted or top-dose-only effect, or effect the other way; inactive = no such curve, though single readings can be large or run the other way. The list shows a part of the results.

These molecules were tested against Cytochrome P450 1A2 (Homo sapiens) (UniProt P05177) (assay: Cytochrome panel assay with activity outcomes). Details: recombinant CYP, pro-luciferin dealkylation, luminescence, p450-cyp1a2; series mostly up to 57.1 µM; activity, negative = inhibition: at the top concentration.
Sequence of Cytochrome P450 1A2 (Homo sapiens) (P05177 whole entry, looked up): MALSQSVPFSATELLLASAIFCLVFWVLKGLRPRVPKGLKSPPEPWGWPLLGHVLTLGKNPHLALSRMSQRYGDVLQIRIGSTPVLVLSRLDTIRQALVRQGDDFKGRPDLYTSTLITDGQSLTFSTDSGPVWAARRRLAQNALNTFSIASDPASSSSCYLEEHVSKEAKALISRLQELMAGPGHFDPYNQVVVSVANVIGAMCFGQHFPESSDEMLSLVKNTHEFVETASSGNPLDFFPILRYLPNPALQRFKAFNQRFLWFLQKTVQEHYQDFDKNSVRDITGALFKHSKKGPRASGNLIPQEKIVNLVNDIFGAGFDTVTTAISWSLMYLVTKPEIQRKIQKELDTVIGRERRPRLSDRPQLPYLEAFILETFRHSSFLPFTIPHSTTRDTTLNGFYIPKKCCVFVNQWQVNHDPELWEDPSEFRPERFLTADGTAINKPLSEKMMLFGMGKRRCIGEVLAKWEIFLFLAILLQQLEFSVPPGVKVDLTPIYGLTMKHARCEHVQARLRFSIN
% is scaled to controls: 0 for no effect and ±100 for the full control effect.

| Compound | activity, negative = inhibition | AC50 |
| --- | --- | --- |
| CCc1cc2c(nc1CC)CCN(CC/C(C)=N/OC[C@@H](C)[C@H](OCc1ccccc1)C(C)C)C2 | -7.21% [at 11.4 µM] (inactive) |  |
| Cn1c(CN2CCCC2)nc2cc(NC(=O)C3CCCCC3)ccc21 | 4.54% (inactive) |  |
| CCn1cc(C(=O)NCC(=O)OC)c2cc(OC)c(OC)cc2c1=O | -13.6% (inactive) |  |
| Cc1ccccc1CS(=O)(=O)CCC(=O)NCCCN1CCN(c2ccccc2F)CC1 | -19.6% (inactive) |  |
| CC(=O)N1c2c(cc(Br)cc2S(=O)(=O)NCC2COc3ccccc3O2)CC1C (stereo unspecified) |  | 3.16 µM (active) |
| CC(C)Nc1nc(NC(C)(C)C)nc(Oc2ccc(=O)n(-c3ccccc3)n2)n1 | -25.1% (inactive) |  |
| COc1ccc(OC)c2[nH]c(=O)c(CCNS(=O)(=O)c3ccccc3)cc12 |  | 12.6 µM (active) |
| C/C(=N\Nc1nc(N)cc(Cl)n1)c1cccc([N+](=O)[O-])c1 |  | 11.2 µM (active) |
| Cc1n[nH]c(=S)n1/N=C/c1ccccc1OCc1ccc(Cl)cc1 |  | 1.58 µM (active) |
| NC(=O)CNC(=O)[C@@H]1CC2(CC(c3ccc(Cl)cc3)=NO2)CN1C(=O)c1ccccc1 (stereo partly specified) | 11.7% (inactive) |  |
| C[N+]1(C)CCC(=C(c2ccccc2)c2ccccc2)CC1 | -2.16% [at 25.6 µM] (inactive) |  |
| CCNc1nc(NCC)nc(N(C)N)n1 |  | 0.708 µM (active) |
| CC(=C/c1ccccc1)/C=N/n1cnnc1 |  | 2 µM (active) |
| O=C(Cn1c(C(F)(F)F)nc2ccccc21)c1ccc(F)cc1 | -27.8% (inactive) |  |
| C=CCn1c(SCC(=O)NC2CCCCC2)nnc1C1CCCCC1 | 1.5% (inactive) |  |
| COc1ccc(-c2nc(NC(=O)c3ccccc3)sc2-c2ccc([N+](=O)[O-])cc2)cc1 | -4.3% (inactive) |  |
| COc1ccc(N(C(=O)Cn2nnc3ccccc32)C2(C(=O)NC3CCCC3)CCCCC2)cc1 | -0.587% (inactive) |  |
| COc1ccccc1NC(=O)CC1COc2ccccc2O1 (stereo unspecified) |  | 7.08 µM (active) |
| COc1cccc(C(=O)NCCN2CCOCC2)c1 | -9.55% (inactive) |  |
| CC(C)CN1CCC2(CC1)CCN(C(=O)c1cccc(F)c1)CC2 | 0.754% (inactive) |  |
| COc1ccccc1CN1CC[C@@]2(CCCN(S(C)(=O)=O)C2)C1 | -14.3% (inactive) |  |
| CCOC(=O)Nc1ccc2c(c1)N(C(=O)CCN1CCN(C)CC1)c1ccccc1S2 | -15.3% (inactive) |  |
| O=c1cnc2cnc(N3CCOCC3)nc2n1C1CC1 |  | 6.31 µM (active) |
| COC(=O)c1[nH]c2cc(OC)ccc2c1NC(=O)CCN1CCSCC1 |  | 1.41 µM (active) |
| O=c1cc(-c2ccccc2)[nH]c2nc(Cl)ccc12 |  | 0.398 µM (active) |
| CC(=O)N[C@H](c1ccccc1)[C@@]1(C)C[C@@H]1[C@@H](C)C(=O)Nc1ccc2ccccc2c1 |  | 15.8 µM (active) |

| Compound | activity, negative = inhibition | AC50 |
| --- | --- | --- |
| Cn1cccc1C(=O)N1CCC[C@@]2(CCN(Cc3ccc(C#N)cc3)C2)C1 | 0.0918% (inactive) |  |
| Cc1cc(Br)ccc1NC(=O)CCSc1ccccc1 |  | 4.47 µM (active) |
| O=C(CSc1nnc2c(n1)[nH]c1ccc(F)cc12)OCc1ccccc1 |  | 0.501 µM (active) |
| CCCCc1cc2ccccc2c(OCCN(C)C)n1 |  | 0.0794 µM (active) |
| CCc1ccc2c(-c3cccc(Cl)c3)nc(=O)n(CC)c2n1 |  | 0.126 µM (active) |
| COc1ccc2c(c1[N+](=O)[O-])CCC/C2=N/OC(=O)c1ccccc1SC |  | 0.794 µM (active) |
| CSc1nc2nc3c(c(=O)n2[nH]1)CN(Cc1ccccc1)CC3 |  | 3.16 µM (active) |
| Cc1ccccc1-c1nc(N2CCNCC2)c2ccccc2n1 |  | 5.01 µM (active) |
| O=C(O)CCC(=O)N1CCc2cc(S(=O)(=O)N3CCCCC3)ccc21 | -10.2% (inactive) |  |
| O=C(Nc1nnc(SCc2c(Cl)cccc2Cl)s1)C1CCCO1 (stereo unspecified) |  | 17.8 µM (active) |
| CC[N+](C)(C)c1cccc(O)c1 | -2.3% [at 25.6 µM] (inactive) |  |
| O=C(CN1C(=O)c2ccccc2C1=O)NCC(=O)OCC(=O)c1ccc(Br)cc1 | -21.1% (inactive) |  |
| CC(=O)NCCNc1nc(-c2ccccc2C)nc2ccccc12 |  | 6.31 µM (active) |
| c1ccc(/C(=N/Nc2nc3ccccc3s2)c2ccccn2)cc1 |  | 3.16 µM (active) |
| CC(C)NC(=O)N1CC2(CCN(C(=O)c3ccco3)CC2)C1 | -10.4% (inactive) |  |
| COc1ccc(C2/C(=C(/O)c3ccc(Cl)cc3)C(=O)C(=O)N2CCN2CCOCC2)c(OC)c1 (stereo unspecified) | -25.5% (inactive) |  |
| Cc1cccc(C)c1NC(=O)C[N+](C)(C)C | 0.715% (inactive) |  |
| CCS(=O)(=O)N(C)[C@@H]1c2cc(C#N)ccc2OC(C)(C)[C@H]1O |  | inactive |
| N#Cc1c(-c2ccccc2)ccnc1Oc1ccccc1 |  | 1.12 µM (active) |
| COc1ccc(S(=O)(=O)Nc2ccc(F)cc2)c(C)c1C |  | 14.1 µM (active) |
| C[C@@]1(C(NC(=O)c2cccs2)c2ccc(-c3ccccc3)cc2)C[C@H]1C1CCCCC1 (stereo partly specified) | -11% (inactive) |  |
| Cc1ccc(C(=O)NCC2CCCO2)cc1N1CCCC1=O (stereo unspecified) | -17.5% (inactive) |  |
| Clc1ccc(/C=N/Nc2nnc(-c3ncc[nH]3)c3ccccc23)cc1 |  | 0.2 µM (active) |
| Cc1ccc(-n2ccnc2SCC(=O)N(CC(C)C)C2CCS(=O)(=O)C2)c(C)c1 (stereo unspecified) | -2.42% (inactive) |  |
| O=C(O)Cc1cccnc1 | -13.8% [at 11.4 µM] (inactive) |  |
